Results as given in PubChem BioAssay (NCI).
The panel holds about 83,000 compounds, 20% with a hit somewhere; the sample as a whole holds those more often.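 96-well plates, one dose, 48 hours. Percent growth reported; active if below 10.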 Unmarked numbers belong to inactive results. Calls of active or inactive are those of the source.

System: SR leukemia
Assay: NCI-60 one-dose screen, 48 h (100 = growth as untreated, 0 = no growth, -100 = all killed)
Details: 10 µM unless noted

SMILES | growth
Cc1ccccc1CNc1ncnc2[nH]ncc12 | 60.9%
CN(C)CCOc1nc2c3ccncc3cc(-c3cccc(Cl)c3)c2c2cnccc12 | -27.7% (active)
Cc1ccc(C2CC(c3cccs3)=NN2c2ccc(S(N)(=O)=O)cc2)s1 (stereo not drawn) | 82.2%
CN=C1C=C/C(=N/N=c2/ccn(O)cc2C)C=C1C | 90.5%
Oc1[nH]c2ccccc2c1/C=c1/ccc2c(c1)N=C(c1ccc(C(F)(F)F)cc1)N=2 | 12.1%
Clc1ccc(Nc2ncnc3c2sc2ncccc23)cc1 | 10.4%
Nc1nc(N)c2cc(Sc3ccc(Cl)cc3)ccc2n1 | 7.93% (active)
CCN(C(=O)Nc1cccc2ccccc12)c1ccccc1 | 90.2%
CCN(CC)CCCC(C)Nc1cnc(C(=O)Nc2ccc(Cl)c3cccnc23)cn1 (stereo not drawn) | 1.42% (active)
C/C(=N\NC(=S)Nc1ccccc1)c1ccccn1 | 13.7%
C[C@]12CCc3nc(Nc4ccc(O)cc4)sc3C1=CC[C@@H]1[C@@H]2CC[C@]2(C)/C(=N/NC(N)=S)CC[C@@H]12 | -5.27% (active)
CC1(C)C(N(O)C(=O)Nc2ccc(Cl)cc2)N(c2ccc(Cl)cc2)C(=O)N1CC(=O)N/N=C/C=C/c1ccc([N+](=O)[O-])o1 (stereo not drawn) | -13.1% (active)
COc1ccc(C(=O)c2c(N)nc3n2CCCC3)cc1OC | 84.3%
Fc1ccc2c(CN3CCO[C@H](COc4cccc(Cl)c4)C3)c[nH]c2c1 | 37.3%
CC(=O)c1c(C)nc(-c2cc(C)cc(Cl)c2)nc1-c1cccc(Oc2ccccc2)c1 | 10.1%
FC(F)(F)c1ccc(/C=N/Nc2nnc3n2N=C(c2ccc(Cl)cc2)CS3)cc1 | 79.7%
O=C1/C(=C\c2cccn2C(=O)c2ccccc2)c2ccccc2N1c1c(Cl)cccc1Cl | 25%
Cc1ccc(S(=O)(=O)NC(CCC(=O)Nc2ccc(Cl)cc2)C(=O)Nc2ccc(Cl)cc2)cc1 (stereo not drawn) | -18.2% (active)
CNC(=O)c1cc(Oc2ccc(NC(=O)c3nc(S(C)(=O)=O)n(C)c3-c3ccc(F)cc3)cc2)ccn1 | 60.2%
Nc1c(C(=O)c2ccc(Br)cc2)sc2nc3c(cc12)CCCC3 | 65.3%
CCCCn1cnc(-c2cc(-c3ccccc3)cc(C(F)(F)F)c2)n1 | 89.5%
COCCCNCC(=O)Nc1c(C)cccc1C | 100%
COc1ccc(/C(=C\c2ccc3c(c2)OCO3)C(=O)Nc2nc3ccccc3s2)cc1 | 81.7%
COc1ccc2[nH]c(O)c(/C=c3/ccc4c(c3)N=C(c3ccc(C(F)(F)F)cc3)N=4)c2c1 | 62.6%

System: RPMI-8226 leukemia
Assay: as above
Details: 10 µM unless noted

SMILES | growth
CC(C)c1[nH]ncc1-c1nc2ccc3[nH]ncc3c2c2c1CCCC2 | 33.9%
Cc1cc(-c2nnc(/C=C/c3ccc4c(c3)OCO4)o2)n[nH]1 | 66.5%
CCN(CC)CCCCCCCNc1cc(OC)cc2c(C)ccnc12 | 68.9%
CCCc1n(Cc2ccc3ccccc3n2)cc[n+]1Cc1ccc2ccccc2n1 | -10.8% (active)
COc1ccc(/C=C2\N=C(c3cccnc3)N(c3ccccc3)NC2=O)cc1 | 68.5%
COc1ccc(Sc2[nH]c(C=O)c3ccccc23)cc1 | -17.3% (active)
COc1ccc(-n2nc(C(=O)NCC(=O)Nc3nc4cc(OC)ccc4s3)c3ccccc3c2=O)cc1 | 39.1%
CCCCN(CCCC)CCCN=c1nc2c(c(N)n1-c1ccccc1)c(=S)n(-c1ccccc1)c(=S)n2-c1ccccc1 | -53.4% (active)
O=C(/C=C/c1ccccc1)C(Br)C(Br)c1ccccc1 (stereo not drawn) | -42.2% (active)
COc1ccc(Nc2ncccc2C(=O)NCc2cn(Cc3cc(OC)cc(OC)c3)nn2)cc1 | 99.8%
CN(C)c1ccc(C(c2ccccc2)c2ccc(N(C)C)cc2)cc1 | 57.4%
COc1ccc(/C(=C\c2cc(OC)c(OC)c(OC)c2)C(=O)N2CCNCC2)cc1 | 95.1%
CC(=O)c1ccc(Nc2nc(Cl)nc(Oc3c(Cl)cccc3Cl)n2)cc1 | 70%
COc1cc2nccc(Oc3ccc(NC(=O)C4(C(=O)Nc5ccc(F)cc5)CC4)cc3)c2cc1Oc1ccc(N)cn1 | 48.5%
N#Cc1nc(-c2ccc(Cl)cc2)cc(-c2ccc(Nc3nc(N4CCCCC4)nc(N4CCCCC4)n3)cc2)c1N | 111%
Cc1ccccc1CNc1ncnc2[nH]ncc12 | 88.5%
CN(C)CCOc1nc2c3ccncc3cc(-c3cccc(Cl)c3)c2c2cnccc12 | 9% (active)
Cc1ccc(C2CC(c3cccs3)=NN2c2ccc(S(N)(=O)=O)cc2)s1 (stereo not drawn) | 65.3%
CN=C1C=C/C(=N/N=c2/ccn(O)cc2C)C=C1C | 77.1%
Oc1[nH]c2ccccc2c1/C=c1/ccc2c(c1)N=C(c1ccc(C(F)(F)F)cc1)N=2 | 35.6%

SMILES | growth
Clc1ccc(Nc2ncnc3c2sc2ncccc23)cc1 | 38.2%
Nc1nc(N)c2cc(Sc3ccc(Cl)cc3)ccc2n1 | 20.1%
CCN(C(=O)Nc1cccc2ccccc12)c1ccccc1 | 103%
CCN(CC)CCCC(C)Nc1cnc(C(=O)Nc2ccc(Cl)c3cccnc23)cn1 (stereo not drawn) | 2.2% (active)
C/C(=N\NC(=S)Nc1ccccc1)c1ccccn1 | 33.5%
C[C@]12CCc3nc(Nc4ccc(O)cc4)sc3C1=CC[C@@H]1[C@@H]2CC[C@]2(C)/C(=N/NC(N)=S)CC[C@@H]12 | -16.3% (active)
CC1(C)C(N(O)C(=O)Nc2ccc(Cl)cc2)N(c2ccc(Cl)cc2)C(=O)N1CC(=O)N/N=C/C=C/c1ccc([N+](=O)[O-])o1 (stereo not drawn) | -23.7% (active)
COc1ccc(C(=O)c2c(N)nc3n2CCCC3)cc1OC | 99.3%
Fc1ccc2c(CN3CCO[C@H](COc4cccc(Cl)c4)C3)c[nH]c2c1 | 12.5%
CC(=O)c1c(C)nc(-c2cc(C)cc(Cl)c2)nc1-c1cccc(Oc2ccccc2)c1 | 46.4%
FC(F)(F)c1ccc(/C=N/Nc2nnc3n2N=C(c2ccc(Cl)cc2)CS3)cc1 | 85.1%
O=C1/C(=C\c2cccn2C(=O)c2ccccc2)c2ccccc2N1c1c(Cl)cccc1Cl | 69.6%
Cc1ccc(S(=O)(=O)NC(CCC(=O)Nc2ccc(Cl)cc2)C(=O)Nc2ccc(Cl)cc2)cc1 (stereo not drawn) | 13.5%
CNC(=O)c1cc(Oc2ccc(NC(=O)c3nc(S(C)(=O)=O)n(C)c3-c3ccc(F)cc3)cc2)ccn1 | 55.6%
Nc1c(C(=O)c2ccc(Br)cc2)sc2nc3c(cc12)CCCC3 | 94.6%
CCCCn1cnc(-c2cc(-c3ccccc3)cc(C(F)(F)F)c2)n1 | 98.2%
COCCCNCC(=O)Nc1c(C)cccc1C | 108%
COc1ccc(/C(=C\c2ccc3c(c2)OCO3)C(=O)Nc2nc3ccccc3s2)cc1 | 94.5%
COc1ccc2[nH]c(O)c(/C=c3/ccc4c(c3)N=C(c3ccc(C(F)(F)F)cc3)N=4)c2c1 | 77.1%
